Sampled rows, rich in hits. Any-hit rate of the full collection: about 3%.
RE007 growth inh = less growth of the S. pombe RE007 Vpr strain; Potency, µM (highest dose often 92.2 µM), without a hit: at the top dose activity change, negative = less growth, actives largely listed as inhibitors; S. pombe RE007 Vpr strain, BacTiter-Glo ATP luminescence, 24 h; 360,000 compounds, 0.21% hits; active = well fitted falling curve with a large enough effect; inconclusive = small, poorly fitted or top-dose-only effect; inactive = no such curve, though single readings can be large or run the other way; also: nearly all actives have a fitted effect of over 50% in size
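Fission yeast strain RE007, carrying one chromosomally integrated HIV-1 vpr copy, was seeded at OD 0.01 in PMG+AL medium with 23 nL pinned compound. After 24 h at 30 °C and 99% humidity, viability was read by BacTiter-Glo luminescence.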
TbPYK inhibitor = T. brucei pyruvate kinase inhibition | Q57TT1 | TbPYK enzyme, Kinase-Glo Plus ATP luminescence, 45 min | Potency, µM (highest dose often 76.8 µM), for inactives: top-dose activity, negative = inhibition, actives largely listed as inhibitors | 410,000 compounds, 0.12% hits | AID 624173; also: nearly all actives have a fitted effect of over 50% in size
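Assay buffer: 50 mM TEA pH 7.2, 100 mM KCl, 10 mM MgCl2, 0.05% BSA, 0.01% Tween-20. Pyruvate kinase from T. brucei plus substrate met compound, then ADP (130 uM final). Luminescence was read post 45 min RT.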
LmPK inh = blocks Leishmania mexicana pyruvate kinase activity; Q27686; purified LmPK, Kinase-Glo ATP luminescence, 1 h; Potency, µM (titrated, usually from 57.5 µM), without a hit: at the highest dose activity change, negative = inhibition, usual class: inhibitors; 290,000 compounds, 0.37% hits; AID 1721
Target sequence (Q27686 whole entry, looked up): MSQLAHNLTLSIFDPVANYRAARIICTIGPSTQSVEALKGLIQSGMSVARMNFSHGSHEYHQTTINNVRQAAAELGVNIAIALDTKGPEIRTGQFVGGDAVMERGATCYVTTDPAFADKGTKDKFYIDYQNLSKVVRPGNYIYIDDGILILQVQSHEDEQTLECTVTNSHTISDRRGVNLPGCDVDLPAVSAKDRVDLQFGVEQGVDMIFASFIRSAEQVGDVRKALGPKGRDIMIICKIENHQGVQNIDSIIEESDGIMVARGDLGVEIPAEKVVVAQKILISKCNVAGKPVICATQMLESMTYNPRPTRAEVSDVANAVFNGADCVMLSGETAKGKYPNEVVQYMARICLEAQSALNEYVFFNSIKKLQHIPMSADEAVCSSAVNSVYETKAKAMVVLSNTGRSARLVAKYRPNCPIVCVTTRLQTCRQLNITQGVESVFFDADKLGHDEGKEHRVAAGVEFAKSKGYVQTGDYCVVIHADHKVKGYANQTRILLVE
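Pyruvate kinase activity monitored as ATP production (luciferase luminescence). Conditions: 0.1 nM enzyme, 0.5 mM PEP, 0.1 mM ADP, 1 h, RT; normalized against uninhibited and no-enzyme wells.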
Sm TGR block = blocks Schistosoma mansoni thioredoxin glutathione reductase; AID 485364; 360,000 compounds, 3% hits; Q962Y6; purified TGR, DTNB reduction, TNB absorbance 405 nm; Potency, µM (top dose mostly 114 µM), without a hit: top-dose activity change, negative = inhibition, usual class: inhibitors; also: nearly all actives have a fitted effect of over 60% in size
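TGR 20 nM + NADPH 100 uM (dispensed conc.), cpd preinc 15 min RT; start with NADPH (500 uM addition) then DTNB (15 mM addition). Kinetic TNB absorbance, 405 nm filter. Four-parameter Hill fit across titration.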
Numbers without * were called inactive; u = inconclusive; x = not tested or not shown. Unless noted, calls follow the shape of the dose curve; as a rule, active = well fitted curve in the direction sought with a large enough effect; inconclusive = small, poorly fitted or top-dose-only effect, or another doubt; inactive = no such curve, though single readings can be large; an effect the other way counts as inactive or inconclusive. % is scaled to controls: 0 for no effect and ±100 for the full control effect; potency is read from the fitted curve at half-maximal effect.

SMILES	RE007 growth inh	TbPYK inhibitor	LmPK inh	Sm TGR block
CN1CCc2c(C#N)c(N3CCCCC3)nc(N3CCOCC3)c2C1	2%	2%	x	x
Cc1nn(Cc2ccc(Cl)cc2Cl)c(C)c1NC(=O)c1nn(C)cc1Cl	-9%	-1%	2%	49%
COc1ccc(CCNC(=O)c2noc(C(C)C)c2[N+](=O)[O-])cc1OC	-6%	-10%	-1%	35µM*
COc1cc(NC(=O)c2cccc3c(-c4cnn(C)c4)coc23)cc(OC)c1OC	0%	0%	x	x
Nc1ccc2ccc3cccc[n+]3c2c1	-1%	-8%	-6%	32µM*
Cc1ccc(C(C)CCN2CCC(n3nccc3NC(=O)c3ccccc3)CC2)o1 (stereo not drawn)	-11%	-18%	-6%	35µM*
Cc1cnc(C(=O)Nc2ccccc2F)cn1	-16%	-27%	18µM*	0%
CCN(CC)C(=O)c1sc2c(c1C)c(=O)n(-c1ccc(Cl)c(Cl)c1)c(=O)n2Cc1ccccc1C#N	x	0%	x	0%
Cc1cc(F)ccc1-n1nnc(C(N)=O)c1C	x	-1%	x	1%
CCC1=NNc2cccc3c(OC)ccc1c23	x	x	u	10µM*
COc1ccc(C(=O)Nc2nnc(S(=O)(=O)N(C)c3ccc(C)cc3)s2)cc1	x	-2%	x	-7%
N#Cc1cccc(NC(=O)N2CC[C@@]3(CCCN(C(=O)c4cccc(F)c4)C3)C2)c1	x	2%	x	x
CCOC(=O)N1CCC(NC(=O)c2ccc(CS(=O)(=O)c3c(Cl)cccc3Cl)o2)CC1	2%	0%	-4%	u
O=c1cc(CCl)[nH]c2nc3ccccc3n12	-2%	2%	-11%	22µM*
O=C(NC1CCCC1)c1ccc2nc(-c3ccco3)c(-c3ccco3)nc2c1	-13%	u	7%	3.2µM*
COC(=O)c1nnn(-c2cccc(C)c2)c1C(=O)OC	x	3%	x	-3%
CCCNS(=O)(=O)c1cc(-c2nnc3c4ccccc4c(C)nn23)ccc1OC	x	-2%	x	-2%
COc1cc(OC)cc(-c2cc3ccc(OC)cc3cn2)c1	40µM*	u	x	6%
Cc1ccc(Sc2ccc(C(=O)N(C)C)cc2[N+](=O)[O-])cc1	-1%	-5%	1%	x
COc1cccc(N2CCN(C(=O)c3cc4c(=O)n(Cc5ccco5)ccc4nc3C)CC2)c1	x	-9%	x	10µM*
CCSc1ncc(Cl)c(C(=O)Nc2sc3c(c2C(=O)NCCCOC)CCCC3)n1	x	2%	x	4%
O=C(CC(=O)c1ccccc1)Nc1ccc(Cl)cc1	-21%	13%	-2%	32µM*
O=C(Nc1nc(-c2ccccn2)cs1)c1ccco1	u	-5%	-4%	32µM*
CCSc1c([N+](=O)[O-])c(=O)n(-c2ccccc2)c2ccccc12	-4%	-1%	x	x
CCOC(=O)c1c(-n2cnnn2)sc2c1CCCC2	5%	2%	4%	0%
SMILES	RE007 growth inh	TbPYK inhibitor	LmPK inh	Sm TGR block
CCC1(O)CC2CN(CCc3c([nH]c4ccccc34)[C@@](C(=O)OC)(c3cc4c(cc3OC)N(C=O)[C@H]3[C@](O)(C(=O)OC)[C@H](OC(C)=O)[C@]5(CC)C=CCN6CC[C@]43[C@@H]65)C2)C1 (stereo partly drawn)	x	-7%	x	x
O=C(NC1CC1)c1ccc(CSCc2ccccc2Cl)o1	-1%	-7%	-4%	u
CCc1ccc2[nH]c(=O)c(C(c3nnnn3CC3CCCO3)N3CCCc4ccccc43)cc2c1 (stereo not drawn)	-5%	0%	-1%	35µM*
O=C(NC1CCCC1)c1ccc2nc[nH]c2c1	3%	-1%	-5%	8%
Cc1ccc(N/N=C/c2ccc(N3CCOCC3)cc2)cc1C	22%	-3%	3%	25µM*
CC1(C)C(=O)Nc2ccccc2N1C(=O)Cn1ncc(Cl)c(Cl)c1=O	5%	3%	4%	10µM*
C=CCn1c2ccccc2c(=O)c2cc(C#CC3(O)CCCCC3)ccc21	0%	-2%	4%	-20%
NCCCC[C@H](NC(=O)[C@@H]1CCCN1C(=O)[C@@H]1CSSC[C@H](NC(=O)CNC(=O)CNC(=O)CN)C(=O)N[C@@H](Cc2ccc(O)cc2)C(=O)N[C@@H](Cc2ccccc2)C(=O)N[C@@H](CCC(N)=O)C(=O)N[C@@H](CC(N)=O)C(=O)N1)C(=O)NCC(N)=O	x	-6%	x	x
O=[N+]([O-])c1cc(-c2ccc([As](=O)(O)O)cc2)ccc1[As](=O)(O)O	x	x	1%	8.9µM*
O=C(c1ccc(CS(=O)(=O)c2c(Cl)cccc2Cl)o1)N1CCCC1	6%	-4%	9%	35µM*
CCc1nc2sc3c(=O)[nH]cnc3c2c2c1CSC(C)(C)C2	0%	-21%	-10%	35µM*
CSc1cccc(NC(=O)C2CCCN(S(C)(=O)=O)C2)c1 (stereo not drawn)	-12%	6%	x	x
Cc1ccc(CNC(=O)Nc2ccc(F)cc2F)n1C	-11%	-1%	9%	32µM*
Cn1c(-c2ccc([N+](=O)[O-])cc2)nc2ccccc21	-21%	-4%	-11%	x
C=CCn1c2ccccc2c(=O)c2cc(C#CC[C@@H](C)O)ccc21	-23%	-1%	x	50µM*
CC(=O)OCC1(C)CN(c2ccccc2)NC1=O (stereo not drawn)	1%	-10%	-21%	7.9µM*
C=C(C)CSc1cc(C)c(C#N)c2nc3ccccc3n12	-3%	u	-5%	3.2µM*
O=C(NC1(C(F)(F)F)NC(=O)N(Cc2ccco2)C1=O)c1cccnc1 (stereo not drawn)	-8%	8%	4%	35µM*
O=C(O)[C@H]1CCC(=O)N1Cc1ccco1	0%	-3%	2%	-15%
COc1cccc(CCc2nnc(CCC(=O)NCCc3cccc(C)n3)o2)c1	-4%	1%	1%	-14%
Cc1ccc(S(=O)(=O)CC#CCOC(=O)c2ccc([N+](=O)[O-])cc2)cc1	x	x	4%	0.63µM*
COCCCNc1oc(COc2ccc(Cl)cc2Cl)nc1C#N	11%	2%	10%	20µM*

Screening results from PubChem BioAssay.
